Results: PubChem BioAssay (EPA / NIEHS)
Records with an inconclusive call do not appear. Activity calls are given as the source filed them. How the source made its calls, unless noted: active means hit-call score of the fitted dose curve at least 0.9, where 1 is the maximum; inactive means score below 0.9.

Experiments:
[1] = CCTE_Shafer_MEA_dev_per_burst_spike_percent: CCTE's Neural Network Formation Assay for Percent of Spikes in a Burst, Shafer Lab (AID 2284032);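 further: fitted as a decrease in burst spike percentage below DMSO baseline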
Procedure, shortened: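 Value is trapezoidal AUC over recordings on days 5, 7, 9 and 12 of the well-mean fraction of spikes falling in single-electrode bursts; rat cortical cultures exposed continuously from plating, treatment renewed DIV 5 and 9, fitted downward against DMSO.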

[2] = CCTE_Shafer_MEA_dev_active_electrodes_number: CCTE's Neural Network Formation Assay for Number of Active Electrodes, Shafer Lab (AID 2284040; active means hit-call score of the fitted dose curve at least 0.9, where 1 is the maximum;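 further: potency for loss of active electrodes versus DMSO so lower counts are hits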)
Procedure, shortened: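 Developing rat cortical networks on MEAs, exposed DIV 0–12. Value is the AUC of active-electrode counts (≥5 spikes/min) from days 5, 7, 9, 12, relative to DMSO.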

[3] = CCTE_Shafer_MEA_dev_per_burst_interspike_interval: CCTE's Neural Network Formation Assay for Burst Interspike Interval, Shafer Lab (AID 2284044);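 further: potency for a decrease of within-burst interspike interval below DMSO level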
Procedure, shortened: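 Primary rat cortical neurons on 48-well MEA plates, exposed from day 0 through day 12, treatment renewed at DIV 5 and 9. Within-burst interspike interval recorded days 5, 7, 9, 12, well-averaged, summarised as AUC; negative fit versus DMSO.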

[4] = CCTE_Shafer_MEA_dev_burst_duration_mean: CCTE's Neural Network Formation Assay for Mean Burst Duration, Shafer Lab (AID 2284045)
Procedure, shortened: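 Mean single-electrode burst duration (first to last spike), averaged over bursting electrodes per well, then integrated as area-under-curve across recordings at days 5, 7, 9 and 12. Rat cortical cultures on MEAs, compound present from plating, refreshed at feeds.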

[5] = CCTE_Shafer_MEA_dev_interburst_interval_mean: CCTE's Neural Network Formation Assay for Mean Interburst Interval, Shafer Lab (AID 2284046);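 further: well-mean interburst interval of bursting electrodes as AUC over four recording days; curve fitted for decrease in interburst interval relative to DMSO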
Procedure, shortened: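 Recordings on days 5, 7, 9 and 12 give well-mean interburst interval across actively bursting electrodes, summarized as area under the curve. Cultures: rat cortical neurons, continuous exposure from day 0, compound renewed at feeds; decrease analyzed versus DMSO.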

[6] = CCTE_Shafer_MEA_dev_inter_network_spike_interval_mean: CCTE's Neural Network Formation Assay for Mean Inter-network Spike Interval, Shafer Lab (AID 2284047)
Procedure, shortened: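 Primary rat cortical neurons on 16-electrode MEA wells, exposed from plating day 0 through DIV 12, compound renewed at DIV 5 and 9 media changes. Mean interval between network-spike peaks recorded DIV 5, 7, 9, 12; collapsed as trapezoidal AUC, fitted downward versus DMSO.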

[7] = CCTE_Shafer_MEA_dev_network_spike_number: CCTE's Neural Network Formation Assay for Number of Network Spikes, Shafer Lab (AID 2284048);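 further: synchronized bursts across electrodes counted on days 5 7 9 12 and integrated as AUC; fit as a loss of signal meaning fewer network spikes than DMSO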
Procedure, shortened: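 Number of network spikes (coordinated firing across electrodes) recorded on days 5, 7, 9 and 12 and summarised as area under the curve. Rat cortical cultures on MEA, continuous compound exposure with full medium/treatment exchange at DIV 5 and 9.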

[8] = CCTE_Shafer_MEA_dev_network_spike_peak: CCTE's Neural Network Formation Assay for Mean Number of Electrodes in Network Spike, Shafer Lab (AID 2284049);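 further: fitted for loss of signal meaning fewer electrodes in network spikes than DMSO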
Procedure, shortened: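 Rat cortical primary culture, 1.5 x 10^5 cells/well, 48-well MEA (16 electrodes/well). Dosing day 0 through DIV 12, full media/compound exchange DIV 5, 9. AxIS adaptive spike detection; AUC over days 5/7/9/12; loss-of-signal vs DMSO.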

[9] = CCTE_Shafer_MEA_dev_spike_duration_mean: CCTE's Neural Network Formation Assay for Mean Spike Duration, Shafer Lab (AID 2284051);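 further: mean network spike duration pooled as area under curve over DIV 5 to 12 recordings; potency for a decrease in mean network spike duration versus DMSO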
Procedure, shortened: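 Primary rat cortical neurons on 16-electrode MEA wells (PEI-coated, laminin in plating drop), exposed from plating through DIV 12 with compound renewed at DIV 5 and 9. Mean network-spike duration recorded DIV 5, 7, 9, 12; trapezoidal AUC across days, DMSO baseline.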

[10] = CCTE_Shafer_MEA_dev_network_spike_duration_std: CCTE's Neural Network Formation Assay for Standard Deviation of Network Spike Duration, Shafer Lab (AID 2284052);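 further: hits are decreases in network spike duration SD versus DMSO vehicle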
Procedure, shortened: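 Primary rat cortical neurons on PEI-coated 16-electrode MEA wells, exposed from plating day 0 through day 12 with compound renewed at DIV 5 and 9. Network spike duration SD recorded on days 5, 7, 9, 12, collapsed as trapezoidal AUC; loss-of-signal fit versus DMSO.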

[11] = CCTE_Shafer_MEA_dev_per_network_spike_spike_number_mean: CCTE's Neural Network Formation Assay for Mean Number of Spikes in a Network Spike, Shafer Lab (AID 2284053);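 further: fitted as decrease in spikes per network spike relative to DMSO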
Procedure, shortened: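 Primary rat cortical neurons on 48-well, 16-electrode MEA plates were exposed from plating to DIV 12, with dosing renewed on DIV 5 and 9. Spikes per network spike (0.05 s peak window) were recorded on DIV 5, 7, 9 and 12 and collapsed as trapezoidal AUC versus DMSO.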

[12] = CCTE_Shafer_MEA_dev_per_network_spike_spike_percent: CCTE's Neural Network Formation Assay for Percent of Spikes in a Network Spike, Shafer Lab (AID 2284054)
Procedure, shortened: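 Metric: fraction of spikes falling in a 0.05 s window at network-spike peaks. Recordings were made on days 5, 7, 9 and 12 and collapsed by trapezoidal AUC. Cultures were rat cortical neurons on MEA plates, dosed continuously from plating, re-dosed at media changes.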

[13] = CCTE_Shafer_MEA_dev_AB: CCTE's Alamar Blue Assay for Cytotoxicity in the Neural Network Formation Assay, Shafer Lab (AID 2284083; active means hit-call score of the fitted dose curve at least 0.9, where 1 is the maximum;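 further: twelve days of exposure from plating with re-dosing on DIV 5 and 9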)
Procedure, shortened: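 Primary rat cortical neurons on PEI-coated 48-well MEA plates, 1.5 x 10^5 cells/well in laminin drop; compound exposure from day 0 of plating for twelve days, renewed at medium changes on DIV 5 and 9. Viability read as resazurin reduction by fluorescence, relative to DMSO.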

[14] = CCTE_Shafer_MEA_dev_mutual_information_norm: CCTE's Neural Network Formation Assay for Mutual Information Normalization, Shafer Lab (AID 2284091);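 further: mutual information between electrodes summarised as area under curve across four recording days; potency is for a decrease in mutual information relative to DMSO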
Procedure, shortened: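 Shared information across electrodes, tracked on days 5, 7, 9 and 12 of network development and collapsed as trapezoidal area under the curve. Rat cortical cultures were treated continuously from plating, with treatment renewed at feeds on DIV 5 and 9; DMSO baseline, negative-direction fit.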

[15] = CCTE_Shafer_MEA_dev_correlation_coefficient_mean: CCTE's Neural Network Formation Assay for Mean Correlation Coefficient, Shafer Lab (AID 2284093);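 further: well mean pairwise spike train correlation integrated as AUC over recording days 5 to 12; potency fitted for loss of correlation relative to DMSO vehicle wells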
Procedure, shortened: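 Spontaneous activity recorded on days 5, 7, 9 and 12 post-plating; pairwise spike correlations are averaged across active electrodes and collapsed to an area-under-curve. Rat cortical cultures are dosed from plating through 12 days, with compound renewed at media changes.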

[16] = IUF_NPC1b_proliferation_BrdU_72hr: Leibniz Research Institute for Environmental Medicine (IUF) 72-hour Neural Progenitor Cell Bromodeoxyuridine (BrdU) Proliferation Assay (NPC1b) (AID 2284207)
Procedure, shortened: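 Human fetal cortex-derived (GW 16-19) neural progenitor spheres, 0.25-0.35 mm, one per well in EGF/FGF proliferation medium, exposed to compound for 72 h at 37C, pH 7.2-7.6. BrdU incorporation over the final 16 h read by luminescence ELISA, relative to DMSO.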

[17] = IUF_NPC1a_proliferation_area_72hr: Leibniz Research Institute for Environmental Medicine (IUF) 72-hour Neural Progenitor Cell Proliferation Area Assay (NPC1a) (AID 2284208)
Procedure, shortened: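 Single 0.25–0.35 mm human fetal neural progenitor spheres in proliferation medium with EGF and FGF, exposed 72 h from plating without renewal at 37C, pH 7.2-7.6. Sphere area growth measured by automated phase-contrast imaging, relative to DMSO.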

[18] = IUF_NPC1_viability_72hr: Viability Assessment at 72 hours in the Leibniz Research Institute for Environmental Medicine (IUF) Neural Progenitor Cell Proliferation Assay (NPC1) (AID 2284209)
Procedure, shortened: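 Three-day continuous exposure of human neural progenitor spheres under EGF/FGF-driven proliferation; cell viability scored by alamar blue signal versus DMSO.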

[19] = CCTE_Mundy_HCI_Cortical_Synap_Neur_Matur_NeuriteSpotCountPerNeuriteLength: CCTE's Synaptogenesis and Neurite Maturation Assay in rat cortical cells for Neurite Spot Count per Neurite Length, Mundy Lab (AID 2284210)
Procedure, shortened: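 Synaptophysin spots per unit neurite length, measured by automated imaging of MAP2/synaptophysin/Hoechst-stained neurons. Cultures from rat cortex received chemical at DIV 7 with media change through DIV 12; glial growth arrested by AraC at DIV 5; DMSO baseline.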

[20] = CCTE_Mundy_HCI_Cortical_Synap_Neur_Matur_BPCount: CCTE's Synaptogenesis and Neurite Maturation Assay in rat cortical cells for Branch Point Count, Mundy Lab (AID 2284211)
Procedure, shortened: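 In this multiplexed morphology assay, cortical cells from rat receive chemicals at DIV 7 and are fixed at DIV 12, then immunostained and imaged; branch points are counted, with DMSO as baseline.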

[21] = CCTE_Mundy_HCI_Cortical_NOG_NeuriteCount: CCTE's Neurite Outgrowth Assay in rat cortical cells for Neurite Count, Mundy Lab (AID 2284212);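 further: cells fixed about two days after chemical exposure began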
Procedure, shortened: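 Rat cortical primary cells; compound added 2 h post-plating, 1/10 dilution of working solution. Anti-betaIII-tubulin/AF488 ICC; ArrayScan neurite count vs DMSO.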

[22] = CCTE_Mundy_HCI_Cortical_NOG_NeuriteLength: CCTE's Neurite Outgrowth Assay in rat cortical cells for Neurite Length, Mundy Lab (AID 2284213);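 further: neurites imaged about 48 to 50 h after chemical exposure began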
Procedure, shortened: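 First, rat primary cortical cells were plated and, 2 h later, given test chemical as a 1/10 dilution. Finally, βIII-tubulin immunostaining enabled automated imaging of neurite length.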

[23] = CCTE_Mundy_HCI_Cortical_Synap_Neur_Matur_NeuriteLength: CCTE's Synaptogenesis and Neurite Maturation Assay in rat cortical cells for Neurite Length, Mundy Lab (AID 2284214)
Procedure, shortened: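 DMSO-normalised neurite length, from high-content imaging of anti-MAP2-stained rat cortical cells fixed at DIV 12. Glia were suppressed with AraC (DIV 5) before chemical exposure from DIV 7.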

[24] = CCTE_Mundy_HCI_Cortical_Synap_Neur_Matur_NeuriteSpotCountPerNeuron: CCTE's Synaptogenesis and Neurite Maturation Assay in rat cortical cells for Neurite Spot Count per Neuron Count, Mundy Lab (AID 2284215)
Procedure, shortened: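 Rat primary cortical cultures given AraC at DIV 5, dosed from DIV 7 to DIV 12 with media change. Fixed, stained for MAP2, synaptophysin and Hoechst; neurite-associated synaptophysin puncta per neuron quantified by high-content imaging versus DMSO.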

Measured: AC50

BrC1CC(Br)CC(Br)CC(Br)CC(Br)CC(Br)C1 (centres undefined)
active: [1] 4.4 µM | [2] 6.75 µM | [3] 8.48 µM | [5] 4.31 µM | [7] 8.72 µM | [8] 7.04 µM | [9] 3.57 µM | [10] 5.04 µM | [11] 4.17 µM | [12] 6.85 µM | [13] 12.6 µM | [14] 2.73 µM | [15] 2.92 µM | [16] 8.81 µM | [19] 3.49 µM | [20] 3.17 µM | [21] 8.41 µM | [22] 8.28 µM | [23] 4.04 µM | [24] 3.23 µM
inactive: [4] | [6] | [17] | [18]
